Experimental data from PubChem BioAssay.
Activity calls are given as the source filed them.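 How the source made its calls: active means inhibition above 20% together with a positive visual image hit; inconclusive means visual image hit but inhibition not above 20%; inactive means no visual image hit.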

Assay: inhibitors of TNFa-induced NFkB p65 translocation, primary screen, imaging, HUVEC, MLSMR starter and 10KST1 sets (AID 438);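 further: compound added about 3h40 before a 20 min TNFalpha stimulation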;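 on inhibition: signal is the nuclear over cytoplasmic p65 intensity ratio per well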
Settings: HUVEC TNFa-induced p65 nuclear translocation; cell count: measured here: nuclei count (cytotoxicity indicator), at 2.08 µM; inhibition: at 2 µM, stronger effect = higher value, 0% TNFa-plus-vehicle, 100% no-TNFa wells

| SMILES | cell count | inhibition |
| --- | --- | --- |
| Cc1ccc(Oc2nc3c(c(=O)n(Cc4ccccc4F)c(=O)n3C)n2C)cc1 | 749 | 2.1% (inactive) |
| N#Cc1c(N)n(CCOC(=O)c2ccc(Cl)cc2)c2nc3ccccc3nc12 | 617 | 22.7% (active) |
| CCCc1nnc(NC(=O)Nc2ccccc2OC)s1 | 618 | -9.4% (inactive) |
| O=C(C1=C(O)C(=O)N(CCCN2CCOCC2)C1c1ccccn1)c1cc2ccccc2o1 (stereo not given) | 558 | -4.5% (inactive) |
| COc1ccc(CCn2c(=N)c(C(=O)NCc3ccco3)cc3c(=O)n4ccccc4nc32)cc1OC | 633 | -2.8% (inactive) |
| O=C(c1ccccc1)n1c(=S)nc2ccccn21 | 751 | -1.4% (inactive) |
| CCc1nc2n[nH]c(N)c2c2c1CCCC2 | 410 | -3% (inactive) |
| O=c1c2ccccc2ncn1Cc1ccco1 | 682 | -8.5% (inactive) |
| O=C(O)c1cc2sccc2s1 | 643 | 0% (inactive) |
| CC(C)c1[nH]c(=O)c(C#N)c2c1CSC(C)(C)C2 | 507 | -14% (inactive) |
| CC1(C)Cc2c(c(N3CCOCC3)nc3snc(Br)c23)CO1 | 489 | -4.5% (inactive) |
| COc1ccc(C2C(C#N)=C(N)Oc3cc(C)n(CCN4CCOCC4)c(=O)c32)cc1OC (stereo not given) | 520 | -5.9% (inactive) |
| Cc1ccc(N2C(=O)CC3(CC4C=CC3C4)C2=O)cc1 (stereo not given) | 637 | 6.2% (inactive) |
| CCCc1cc(NCCN2CCOCC2)n2c(nc3ccccc32)c1C#N | 472 | 0.5% (inactive) |
| CCN(CC)CCCN1C(=O)C(=O)/C(=C(/O)c2ccc(OC)cc2)C1c1ccco1 (stereo not given) | 651 | -11.9% (inactive) |
